Sampled rows, rich in hits. Any-hit rate of the full collection: about 3.5%.
LEDGF integ inh – blocks HIV-1 LEDGF/p75-dependent DNA integration | TR-FRET IN-LEDGF/p75 DNA integration, Eu/Cy5 | inhibition, % at 3.7 µM | 0.64% of 370,000 active | AID 743269;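 active means inhibition above the screen-wide mean plus 3 SD, cut at about 13% in these data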;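 further: signal is the Cy5 over europium emission ratio at 671 and 618 nm; 0% = plate median of compound wells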
MBD2 DNA inh – MBD2-methylated oligo binding inhibition; TR-FRET, MBD2 binding to methylated oligonucleotide; inhibition, % at 4.4 µM; 0.31% of 370,000 active; Q9UBB5; AID 686964; in the data active means inhibition above about 13%
DNMT1 inh – inhibitors of human DNMT1; 0.83% of 360,000 active; DNMT1 molecular beacon, Hinp1I cleavage, fluorescence; inhibition (reported as % activation of signal), % at 10 µM; AID 588458; in the data active means inhibition above about 50%
PG9 Ab binder – small molecules binding HIV-1 gp120 antibody PG9. TR-FRET gp120-PG9 antibody binding. inhibition, % at 6.7 µM. 0.43% of 360,000 active; in the data active means inhibition above about 8.5%
rCAG binder – r(CAG) repeat RNA binding; TO-PRO-1 dye displacement fluorescence; inhibition, % at 3 µM; 1.3% of 370,000 active;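 active means inhibition above the plate cutoff, the mean of all test compounds on that plate plus 3 SD, cut at about 35% in these data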;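 further: 0% = DMSO alone and 100% = 100 µM mitoxantrone as full dye displacement; higher means more dye released from RNA so lower well fluorescence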
UHRF1 MBD2 ctr – human UHRF1 methylated DNA binding inhibitors; Q96T88; UHRF1 binding to methylated oligo, TR-FRET; inhibition, % at 4.4 µM; 0.75% of 370,000 active; AID 687016; in the data active means inhibition above about 21%;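 further: UHRF1 SRA domain binding a hemimethylated CpG hairpin DNA probe; 0% = median of test compound wells and 100% = reference inhibitor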
Target sequence (Q96T88 whole entry, looked up, the tested form may be a part): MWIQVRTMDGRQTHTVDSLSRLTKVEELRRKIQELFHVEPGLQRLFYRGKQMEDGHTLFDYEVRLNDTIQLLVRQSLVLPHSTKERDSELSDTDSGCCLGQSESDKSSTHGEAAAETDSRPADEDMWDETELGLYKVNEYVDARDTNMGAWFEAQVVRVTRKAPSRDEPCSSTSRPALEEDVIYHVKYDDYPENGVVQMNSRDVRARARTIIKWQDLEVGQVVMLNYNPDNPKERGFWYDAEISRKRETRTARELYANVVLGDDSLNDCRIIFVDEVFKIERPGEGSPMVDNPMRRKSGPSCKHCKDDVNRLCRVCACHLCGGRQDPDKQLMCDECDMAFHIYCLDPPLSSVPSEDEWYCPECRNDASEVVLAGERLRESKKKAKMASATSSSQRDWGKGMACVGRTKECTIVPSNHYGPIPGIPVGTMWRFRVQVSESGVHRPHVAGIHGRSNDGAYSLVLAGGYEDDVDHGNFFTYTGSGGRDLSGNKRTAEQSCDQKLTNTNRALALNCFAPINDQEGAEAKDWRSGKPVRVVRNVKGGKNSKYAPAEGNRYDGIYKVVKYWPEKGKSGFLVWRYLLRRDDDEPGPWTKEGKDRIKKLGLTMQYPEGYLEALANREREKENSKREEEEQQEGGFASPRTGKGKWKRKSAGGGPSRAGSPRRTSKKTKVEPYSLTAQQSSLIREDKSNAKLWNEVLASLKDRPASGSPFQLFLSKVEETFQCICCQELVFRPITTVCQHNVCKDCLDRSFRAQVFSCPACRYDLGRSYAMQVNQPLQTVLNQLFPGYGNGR
rCAG bind conf – r(CAG) RNA repeat binding, confirmation | shares compounds with rCAG binder | TO-PRO-1 dye displacement fluorescence | inhibition, % at 3 µM | 70% of 4,300 active | AID 652065;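 active means inhibition above a per-plate cutoff, the mean inhibition of sample wells plus 3 SD, cut at about 35% in these data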;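 further: loss of TO-PRO-1 fluorescence as compound displaces dye from 1x1 AA loop RNA; 0% = DMSO only wells and 100% = 100 µM mitoxantrone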
DNA CAG counter – disrupts DNA CAG TO-PRO-1 complex, flagging rCAG hits; shares compounds with rCAG binder; d(CAG) DNA oligo TO-PRO-1 dye displacement, fluorescence; inhibition, % at 3 µM; 94% of 4,300 active; AID 652068;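 active means inhibition above its plate's cutoff, the mean test-well inhibition plus 3 SD, cut at about 4.8% in these data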;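 further: 0% = DNA dye mix with DMSO and 100% = 100 µM mitoxantrone; hits displace the dye from DNA and so lower well fluorescence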
An asterisk follows results filed as active; x = no result shown.

SMILES | LEDGF integ inh | MBD2 DNA inh | DNMT1 inh | PG9 Ab binder | rCAG binder | UHRF1 MBD2 ctr | rCAG bind conf | DNA CAG counter
CCOc1ccc(NC(=O)COC(=O)c2cc(S(=O)(=O)N3CCCC3)ccc2C)cc1 | 0.9 | 2.5 | -4.8 | -0.6 | 1.6 | 1.6 | x | x
Cc1cc2[nH]c3ccccc3c2c(C)n1 | 1.6 | 3.6 | 26.1 | -0.1 | 4.5 | 0.1 | x | x
COc1ccccc1OCCCOc1cccc(/C=C2\SC(=O)NC2=O)c1 | 0.5 | 0.4 | 0.2 | -1.5 | 77.7* | -0.6 | 83.2* | 51.1*
COC(=O)[C@]12C[C@H](CC(=O)N3CCN(C(=O)C4CC4)CC3)C(=O)N(CCc3ccc(OC)c(OC)c3)C1=C[C@H](C(C)(C)C)O[C@@H]2C | 1.8 | -6.6 | x | x | 2.5 | -2.6 | x | x
N#Cc1c(C(F)(F)F)cc(-c2cccs2)nc1SCC(=O)O | 0.7 | -0.1 | -1.0 | -1.7 | 6.2 | -4.8 | x | x
COc1cccc2cc(-c3nc4ccccc4[nH]3)c(=O)oc12 | -4.5 | -0.5 | 4.3 | 2.3 | 3.3 | -0.2 | x | x
O=C(CSc1ccc(-c2ccco2)nn1)c1cccc([N+](=O)[O-])c1 | 6.4 | -3.0 | 28.5 | -3.5 | 35.5* | 3.5 | 16.8 | 11.3*
CCOC(=O)[C@]12CCCCC/C=C\1N(Cc1ccc(OC)cc1)C(=O)[C@H]2CC(=O)NCc1ccc(OC)c(OC)c1 | -2.3 | -0.3 | x | x | 4.4 | 0.6 | x | x
CCc1ccn2cc(-c3cc(-c4ccccc4)no3)nc2c1 | -5.0 | 0.0 | -1.9 | 1.6 | -0.6 | 2.6 | x | x
COc1cc(NC(=O)Nc2nc(C(N)CCc3ccccc3)cs2)cc(OC)c1OC (configuration not stated) | -1.7 | -1.1 | -36.3 | 0.8 | 35.4* | 0.5 | 29.8 | 1.5
CC(C)c1ccc(NC(=O)CSc2nc3ccsc3c(=O)n2CCC(=O)O)cc1 | 2.1 | 4.4 | 1.9 | -1.3 | 35.9* | 1.4 | 32.2 | 7.8*
Cc1ccccc1C(=O)N1CCC(Oc2cccnc2)CC1 | -3.9 | -2.4 | x | x | -0.5 | 0.3 | x | x
Cc1ccc(S(=O)(=O)N2[C@@H](c3ccc(C(C)C)cc3)C(C(=O)O)=C[C@H]2C(C)(C)C)cc1 | 1.4 | 5.0 | 0.9 | 1.4 | 69.0* | -0.3 | 58.9* | 22.6*
COc1cccc(C(=O)Nc2nnc(-c3ccccc3)s2)c1 | 2.3 | -4.0 | 5.4 | 5.2 | -3.2 | -2.6 | x | x
CCCCn1c(N)c(N(CCOC)C(=O)CSc2ccccc2C)c(=O)[nH]c1=O | 8.7 | -5.1 | -0.7 | -1.9 | 0.9 | -3.1 | x | x
COC(=O)C1CN(Cc2ccc(C)cc2)CCS(=O)(=O)N1Cc1cn(Cc2ccc(Cl)cc2)nn1 (configuration not stated) | 2.1 | -5.3 | x | x | 2.5 | 7.9 | x | x
Cc1ccc(C(=O)CCC(=O)Nc2ccc(Cl)c(S(=O)(=O)Nc3cccc(Cl)c3)c2)cc1 | -5.8 | 5.6 | -2.2 | 0.0 | 35.0* | 4.5 | 35.1* | 11.5*
O=C(Cc1c(F)cccc1Cl)NCc1cccnc1 | 2.5 | 0.8 | 0.4 | -2.9 | 0.1 | -0.9 | x | x
COC(=O)c1sc(-c2ccc(C(C)(C)C)cc2)cc1NC(=O)CSCC(=O)O | -3.9 | 4.1 | -1.6 | -0.4 | 62.3* | 3.0 | 68.1* | 25.4*
COc1ccccc1NC(=O)c1cc2cc(Br)ccc2cc1O | -0.7 | -2.3 | -9.4 | 0.8 | 71.5* | 1.9 | 48.6* | 25.4*
CCOC(=O)C1=C(CC)Nc2ccccc2N/C1=N\S(=O)(=O)c1ccc(C(=O)OCC)cc1 | -1.4 | -3.8 | -1.2 | -0.7 | 41.1* | 0.6 | 40.0* | 9.1*
COc1ccc(N2CC(O)=C(c3nc4ccccc4s3)C2=N)cc1 | -0.7 | 1.9 | 2.6 | 7.7 | -0.8 | 14.8 | x | x
O=S(=O)(NCC(Nc1ccc(Cl)cc1)c1ccccc1)c1ccccc1 (configuration not stated) | 5.8 | -1.6 | -20.6 | -1.3 | 6.6 | 4.3 | x | x
Cc1ccc(S(=O)(=O)NC(=O)c2cc(C)n(-c3cc(S(=O)(=O)N4CCOCC4)ccc3N3CCCC3)c2C)cc1 | -2.9 | 0.3 | -2.6 | -1.6 | 36.2* | -2.1 | 49.1* | 15.3*
C/C(=N\Nc1ccc(Cl)c(C(=O)O)c1)c1ccc(Br)s1 | -3.2 | 3.9 | 13.0 | -0.1 | 42.6* | -0.4 | 47.7* | 13.4*
SMILES | LEDGF integ inh | MBD2 DNA inh | DNMT1 inh | PG9 Ab binder | rCAG binder | UHRF1 MBD2 ctr | rCAG bind conf | DNA CAG counter
S=c1[nH]nc(-c2cccs2)n1/N=C/c1c(Cl)cccc1Cl | 1.6 | 1.6 | 2.6 | 1.0 | 49.9* | -5.5 | 43.8* | 10.3*
Cc1ccc2nc(-c3cccc(Cl)c3)c(Cc3ccccc3)n2c1 | 0.7 | -2.8 | x | 0.2 | 7.3 | 13.3 | x | x
O=C(O)c1cccc(S(=O)(=O)Nc2ccc(N3CCCCC3)cc2)c1 | 0.9 | 4.2 | -2.0 | 0.8 | 11.3 | 9.4 | x | x
COc1ccc(NS(=O)(=O)c2ccc(O)c(NC(=O)c3ccc(S(=O)(=O)N4CCCCCC4)cc3)c2)cc1 | -0.7 | 0.5 | -20.9 | -2.7 | 67.8* | -1.4 | 77.6* | 39.1*
CCc1nnc(NS(=O)(=O)c2ccc(NC(=O)c3ccc(C#N)cc3)cc2)s1 | 1.9 | 1.9 | -0.7 | -1.4 | 35.7* | -0.1 | 21.4 | 4.1
Cn1c(=O)c2c(nc(N3CCc4ccccc4C3)n2Cc2ccccc2F)n(C)c1=O | -1.1 | -1.8 | -12.3 | -2.6 | -0.4 | -0.6 | x | x
CCC(=O)Nc1c(C#N)c2nc3ccccc3nc2n1-c1ccc(C)cc1 | -0.8 | -3.4 | 3.8 | 7.0 | 10.5 | -7.3 | x | x
COc1cc(/C=C2/SC(=O)NC2=O)ccc1OCc1ccccc1 | 2.0 | -2.5 | 5.8 | -0.7 | 59.2* | 1.5 | 50.7* | 12.8*
Cc1nc(SCC(N)=O)[nH]c(=O)c1C | 0.0 | 1.6 | x | x | x | 1.1 | x | x
O=C(O)c1cc(NS(=O)(=O)c2ccc(F)cc2)cc(NS(=O)(=O)c2ccc(F)cc2)c1 | -0.2 | 4.1 | 1.6 | -0.5 | 24.7 | -2.3 | x | x
O=C(Nc1ccccc1C(=O)Nc1nnc(C(F)(F)F)s1)c1ccccc1Cl | 2.3 | 4.1 | -19.0 | -2.5 | 65.1* | -1.1 | 70.8* | 29.6*
COc1ccc(-c2cc(=O)n(-c3nc4ccccc4[nH]3)[nH]2)cc1 | 2.8 | 0.0 | -0.4 | -0.8 | 38.9* | -5.3 | 14.9 | 10.3*
O=C1O[C@@H](c2ccccc2)C[C@@H](O)[C@H](O)CCCc2ccccc21 | -1.8 | -1.2 | x | -1.1 | 1.6 | -0.4 | x | x
O=C(NC1CCCCC1)C(c1ccc(C(F)(F)F)cc1)n1c(=O)c(-c2ccccc2)nc2ccccc21 (configuration not stated) | -2.7 | -0.8 | x | -0.5 | 0.7 | 5.2 | x | x
Cc1cccc(N2CCN(C(=O)Cc3c(C(=O)O)[nH]c4ccc(Cl)cc34)CC2)c1C | 2.9 | -0.9 | -4.9 | -0.3 | 49.9* | 1.6 | 72.0* | 36.8*

Compound activity as filed in PubChem.
